# Laboratory results as given in publication PMC7862700, “An all-to-all approach to the identification of sequence-specific readers for epigenetic DNA modifications on cytosine”.
# Assays:
# Test in all cases: DAPPL (digital affinity profiling via proximity ligation, sequencing); 10 mM Tris-HCl pH 7.5, 50 mM NaCl, 1 mM DTT, 4% glycerol, room temperature, 30 min; GST-TFs on glutathione beads, 16-mer random dsDNA library, 0.1% formaldehyde crosslink after washing; high values mean tight binding
# FEV = target: T1, FEV (Homo sapiens, UniProt Q99581 1-238); settings: protein: recombinant; tags: N-terminal GST; dsDNA, one strand shown
# T1 sequence: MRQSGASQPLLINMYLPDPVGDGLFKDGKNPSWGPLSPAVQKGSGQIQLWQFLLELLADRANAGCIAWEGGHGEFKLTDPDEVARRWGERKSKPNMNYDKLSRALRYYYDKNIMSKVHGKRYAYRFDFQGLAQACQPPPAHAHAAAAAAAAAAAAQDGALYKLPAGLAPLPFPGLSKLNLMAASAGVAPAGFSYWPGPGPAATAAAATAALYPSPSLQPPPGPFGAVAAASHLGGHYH
# Procedure, shortened: (§1)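 Yeast served to express human transcription factors as GST fusions, which were then captured on glutathione beads and labelled with DNA barcodes. Pooled with a tag-only sample, they were incubated with 200 nmole of a 16-mer random double-stranded DNA library for 30 min at room temperature in Tris/NaCl/DTT/glycerol buffer, washed, crosslinked with 0.1% formaldehyde, ligated by proximity, amplified by PCR and sequenced. Dividing each hexamer's read frequency for a factor by its frequency for the tag-only sample gives the binding signal.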
# ETV5 = ETV5 (Homo sapiens, UniProt P41161 1-510); settings: protein: recombinant; tags: N-terminal GST; dsDNA, one strand shown
# Chain of ETV5 (P41161 whole entry): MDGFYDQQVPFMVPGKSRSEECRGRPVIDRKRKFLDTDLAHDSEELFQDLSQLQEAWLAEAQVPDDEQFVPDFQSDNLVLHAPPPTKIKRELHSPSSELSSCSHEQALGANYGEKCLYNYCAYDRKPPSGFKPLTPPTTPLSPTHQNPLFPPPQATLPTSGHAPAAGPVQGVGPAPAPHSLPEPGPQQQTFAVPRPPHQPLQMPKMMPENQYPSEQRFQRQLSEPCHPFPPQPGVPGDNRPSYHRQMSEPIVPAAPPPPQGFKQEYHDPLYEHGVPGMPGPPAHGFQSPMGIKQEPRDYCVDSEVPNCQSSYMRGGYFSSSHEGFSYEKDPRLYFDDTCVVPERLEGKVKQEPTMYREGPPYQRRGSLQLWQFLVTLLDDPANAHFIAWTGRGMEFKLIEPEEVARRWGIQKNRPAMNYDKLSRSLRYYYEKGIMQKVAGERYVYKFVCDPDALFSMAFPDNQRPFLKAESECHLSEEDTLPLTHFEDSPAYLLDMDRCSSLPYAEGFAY
# Procedure, shortened: as §1
# HSF1 = HSF1 (Homo sapiens, UniProt Q00613 1-529); settings: protein: recombinant; tags: N-terminal GST; chain copies: 3; dsDNA, one strand shown
# Chain of HSF1 (Q00613 whole entry): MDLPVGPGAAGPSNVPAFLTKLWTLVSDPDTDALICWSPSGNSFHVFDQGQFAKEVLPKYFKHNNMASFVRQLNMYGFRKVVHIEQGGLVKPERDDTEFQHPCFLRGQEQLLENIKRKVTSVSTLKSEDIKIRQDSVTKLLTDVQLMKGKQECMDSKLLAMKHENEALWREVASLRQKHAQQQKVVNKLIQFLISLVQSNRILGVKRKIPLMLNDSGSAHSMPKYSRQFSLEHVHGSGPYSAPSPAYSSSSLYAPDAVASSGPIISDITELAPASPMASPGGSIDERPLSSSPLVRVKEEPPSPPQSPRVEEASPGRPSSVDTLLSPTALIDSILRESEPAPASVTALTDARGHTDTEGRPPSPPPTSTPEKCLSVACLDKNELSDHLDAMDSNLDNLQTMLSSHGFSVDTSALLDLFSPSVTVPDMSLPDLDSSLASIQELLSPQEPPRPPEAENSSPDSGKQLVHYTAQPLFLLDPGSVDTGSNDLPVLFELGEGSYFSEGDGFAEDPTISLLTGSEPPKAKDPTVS
# Procedure, shortened: as §1
# SPIC = target: T2, SPIC (Homo sapiens, UniProt Q8N5J4 1-248); settings: protein: recombinant; tags: N-terminal GST; dsDNA, one strand shown
# T2 sequence: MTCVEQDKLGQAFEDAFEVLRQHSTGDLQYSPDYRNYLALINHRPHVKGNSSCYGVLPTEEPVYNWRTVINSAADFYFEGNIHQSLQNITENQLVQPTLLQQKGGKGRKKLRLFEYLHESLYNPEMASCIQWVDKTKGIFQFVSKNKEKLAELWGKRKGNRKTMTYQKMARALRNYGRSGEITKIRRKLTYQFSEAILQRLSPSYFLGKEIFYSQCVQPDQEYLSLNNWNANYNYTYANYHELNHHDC
# Procedure, shortened: as §1
# ELF4 = ELF4 (Homo sapiens, UniProt Q99607 1-663); settings: protein: recombinant; tags: N-terminal GST; dsDNA, one strand shown
# Chain of ELF4 (Q99607 whole entry): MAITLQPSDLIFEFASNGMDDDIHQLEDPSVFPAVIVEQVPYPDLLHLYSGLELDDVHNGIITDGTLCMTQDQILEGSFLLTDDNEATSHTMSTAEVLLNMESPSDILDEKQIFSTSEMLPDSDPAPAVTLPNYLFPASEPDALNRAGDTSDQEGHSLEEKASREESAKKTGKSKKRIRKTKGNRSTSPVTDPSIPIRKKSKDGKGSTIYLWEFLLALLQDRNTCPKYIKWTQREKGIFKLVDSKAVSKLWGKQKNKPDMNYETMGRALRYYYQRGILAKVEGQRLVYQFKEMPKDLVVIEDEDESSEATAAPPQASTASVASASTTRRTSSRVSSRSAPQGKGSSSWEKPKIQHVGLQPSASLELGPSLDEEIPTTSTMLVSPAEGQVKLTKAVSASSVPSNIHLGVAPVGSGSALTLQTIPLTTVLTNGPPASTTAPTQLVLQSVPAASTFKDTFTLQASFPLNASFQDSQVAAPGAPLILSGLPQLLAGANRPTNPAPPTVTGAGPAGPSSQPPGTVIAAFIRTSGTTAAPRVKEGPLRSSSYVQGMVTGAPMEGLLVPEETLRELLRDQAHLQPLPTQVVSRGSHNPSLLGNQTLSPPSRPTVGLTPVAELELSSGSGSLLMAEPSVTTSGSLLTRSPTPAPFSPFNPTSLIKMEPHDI
# Procedure, shortened: as §1
# ELK4 = target: T3, ELK4 (Homo sapiens, UniProt P28324-2 1-405); settings: protein: recombinant; tags: N-terminal GST; dsDNA, one strand shown
# T3 sequence: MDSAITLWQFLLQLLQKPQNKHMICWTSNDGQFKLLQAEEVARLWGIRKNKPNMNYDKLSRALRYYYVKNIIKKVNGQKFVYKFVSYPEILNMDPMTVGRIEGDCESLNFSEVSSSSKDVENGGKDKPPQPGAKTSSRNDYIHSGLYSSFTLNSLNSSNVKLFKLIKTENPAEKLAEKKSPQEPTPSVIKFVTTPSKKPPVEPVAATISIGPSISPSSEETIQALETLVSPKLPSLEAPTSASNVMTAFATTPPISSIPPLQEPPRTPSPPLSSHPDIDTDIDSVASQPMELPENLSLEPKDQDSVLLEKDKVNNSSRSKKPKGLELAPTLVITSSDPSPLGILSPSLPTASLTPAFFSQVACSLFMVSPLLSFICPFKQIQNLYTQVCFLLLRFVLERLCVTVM
# Procedure, shortened: as §1
# ETV2 = target: T4, ETV2 (Homo sapiens, UniProt O00321 1-342); settings: protein: recombinant; tags: N-terminal GST; dsDNA, one strand shown
# T4 sequence: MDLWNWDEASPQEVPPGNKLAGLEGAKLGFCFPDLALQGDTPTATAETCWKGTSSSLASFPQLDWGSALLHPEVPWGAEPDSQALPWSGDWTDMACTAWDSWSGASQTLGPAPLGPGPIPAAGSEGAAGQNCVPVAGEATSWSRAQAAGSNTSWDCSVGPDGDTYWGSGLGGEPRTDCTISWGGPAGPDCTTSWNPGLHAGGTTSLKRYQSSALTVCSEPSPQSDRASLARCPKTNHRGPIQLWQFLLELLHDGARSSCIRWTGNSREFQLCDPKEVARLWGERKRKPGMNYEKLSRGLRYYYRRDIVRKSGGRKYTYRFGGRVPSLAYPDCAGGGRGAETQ
# Procedure, shortened: as §1
# ELF3 = target: T5, ELF3 (Homo sapiens, UniProt P78545 1-371); settings: protein: recombinant; tags: N-terminal GST; dsDNA, one strand shown
# T5 sequence: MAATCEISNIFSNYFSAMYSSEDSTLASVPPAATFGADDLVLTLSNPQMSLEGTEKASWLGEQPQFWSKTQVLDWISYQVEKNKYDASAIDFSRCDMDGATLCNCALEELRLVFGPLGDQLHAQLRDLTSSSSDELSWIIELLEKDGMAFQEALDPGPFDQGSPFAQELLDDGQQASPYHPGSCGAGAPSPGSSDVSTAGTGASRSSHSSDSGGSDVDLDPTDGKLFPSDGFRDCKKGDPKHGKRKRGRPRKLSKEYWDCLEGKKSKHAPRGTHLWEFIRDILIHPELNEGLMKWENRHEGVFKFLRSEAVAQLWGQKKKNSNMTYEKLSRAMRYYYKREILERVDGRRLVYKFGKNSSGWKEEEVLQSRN
# Procedure, shortened: as §1
# CRX = CRX (Homo sapiens, UniProt O43186 1-299); settings: protein: recombinant; tags: N-terminal GST; dsDNA, one strand shown
# Chain of CRX (O43186 whole entry): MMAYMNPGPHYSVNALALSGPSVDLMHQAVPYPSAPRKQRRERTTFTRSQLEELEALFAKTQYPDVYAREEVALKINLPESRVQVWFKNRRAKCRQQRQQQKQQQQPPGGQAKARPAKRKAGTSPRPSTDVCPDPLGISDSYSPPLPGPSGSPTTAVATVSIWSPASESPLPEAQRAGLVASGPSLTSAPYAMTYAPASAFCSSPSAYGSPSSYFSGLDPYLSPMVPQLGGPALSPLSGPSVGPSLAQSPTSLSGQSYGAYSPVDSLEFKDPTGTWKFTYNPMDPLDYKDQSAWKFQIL
# Procedure, shortened: as §1
# ETV1 = ETV1 (Homo sapiens, UniProt P50549 1-477); settings: protein: recombinant; tags: N-terminal GST; dsDNA, one strand shown
# Chain of ETV1 (P50549 whole entry): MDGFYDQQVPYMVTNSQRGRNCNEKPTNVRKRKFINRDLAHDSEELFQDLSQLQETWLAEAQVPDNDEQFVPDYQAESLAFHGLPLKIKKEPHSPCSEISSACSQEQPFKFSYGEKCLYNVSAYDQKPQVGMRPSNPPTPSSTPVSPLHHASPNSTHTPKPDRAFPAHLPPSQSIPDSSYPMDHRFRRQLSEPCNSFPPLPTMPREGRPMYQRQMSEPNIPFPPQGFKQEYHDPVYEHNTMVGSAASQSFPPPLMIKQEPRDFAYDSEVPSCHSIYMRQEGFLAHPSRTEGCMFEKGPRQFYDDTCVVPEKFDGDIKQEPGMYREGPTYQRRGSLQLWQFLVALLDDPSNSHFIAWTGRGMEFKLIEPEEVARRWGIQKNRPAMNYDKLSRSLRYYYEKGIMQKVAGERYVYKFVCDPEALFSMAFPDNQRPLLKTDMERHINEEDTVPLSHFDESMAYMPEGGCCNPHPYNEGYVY
# Procedure, shortened: as §1
# ERF = target: T6, ERF (Homo sapiens, UniProt P50548 1-548); settings: protein: recombinant; tags: N-terminal GST; dsDNA, one strand shown
# T6 sequence: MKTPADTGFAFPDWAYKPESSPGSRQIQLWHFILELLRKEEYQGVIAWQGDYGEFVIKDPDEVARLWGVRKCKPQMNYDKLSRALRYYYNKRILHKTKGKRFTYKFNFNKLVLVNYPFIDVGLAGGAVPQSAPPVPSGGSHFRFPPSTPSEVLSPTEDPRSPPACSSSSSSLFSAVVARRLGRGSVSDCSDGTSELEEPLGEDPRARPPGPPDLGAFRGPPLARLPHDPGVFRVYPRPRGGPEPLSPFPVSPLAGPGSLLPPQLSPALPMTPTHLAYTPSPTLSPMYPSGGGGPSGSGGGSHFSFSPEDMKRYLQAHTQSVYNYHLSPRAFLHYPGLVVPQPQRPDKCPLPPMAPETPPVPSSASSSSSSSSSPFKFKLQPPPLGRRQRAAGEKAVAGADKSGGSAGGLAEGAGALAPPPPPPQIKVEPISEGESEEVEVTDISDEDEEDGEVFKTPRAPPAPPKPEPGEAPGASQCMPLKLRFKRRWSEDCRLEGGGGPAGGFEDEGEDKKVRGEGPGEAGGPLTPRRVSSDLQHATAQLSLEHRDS
# Procedure, shortened: as §1
# ETV3L = target: T7, ETV3L (Homo sapiens, UniProt Q6ZN32 1-361); settings: protein: recombinant; tags: N-terminal GST; dsDNA, one strand shown
# T7 sequence: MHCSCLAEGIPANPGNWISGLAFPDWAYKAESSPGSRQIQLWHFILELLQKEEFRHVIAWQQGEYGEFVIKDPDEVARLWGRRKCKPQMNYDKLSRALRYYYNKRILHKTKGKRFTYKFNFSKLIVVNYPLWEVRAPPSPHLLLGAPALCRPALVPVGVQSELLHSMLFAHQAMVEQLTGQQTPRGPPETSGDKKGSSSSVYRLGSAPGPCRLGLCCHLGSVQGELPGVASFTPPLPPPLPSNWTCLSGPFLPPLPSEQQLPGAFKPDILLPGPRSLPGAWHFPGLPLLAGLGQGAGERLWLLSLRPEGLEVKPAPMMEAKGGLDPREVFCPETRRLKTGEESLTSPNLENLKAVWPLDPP
# Procedure, shortened: as §1
# ETS2 = target: T8, ETS2 (Homo sapiens, UniProt P15036 1-469); settings: protein: recombinant; tags: N-terminal GST; dsDNA, one strand shown
# T8 sequence: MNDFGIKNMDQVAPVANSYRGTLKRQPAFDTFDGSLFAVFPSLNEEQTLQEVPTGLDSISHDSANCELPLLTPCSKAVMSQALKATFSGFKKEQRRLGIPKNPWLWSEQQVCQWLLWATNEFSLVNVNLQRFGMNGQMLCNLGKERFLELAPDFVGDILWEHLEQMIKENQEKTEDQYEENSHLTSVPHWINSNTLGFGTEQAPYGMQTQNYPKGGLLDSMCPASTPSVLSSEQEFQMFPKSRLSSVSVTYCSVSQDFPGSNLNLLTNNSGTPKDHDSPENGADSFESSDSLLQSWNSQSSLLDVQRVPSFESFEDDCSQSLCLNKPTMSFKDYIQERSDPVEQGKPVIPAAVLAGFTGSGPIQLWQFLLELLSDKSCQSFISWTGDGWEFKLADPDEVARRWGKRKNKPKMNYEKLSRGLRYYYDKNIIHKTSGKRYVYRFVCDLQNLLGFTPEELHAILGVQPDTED
# Procedure, shortened: as §1
# SPDEF = target: T9, SPDEF (Homo sapiens, UniProt O95238 1-335); settings: protein: recombinant; tags: N-terminal GST; dsDNA, one strand shown
# T9 sequence: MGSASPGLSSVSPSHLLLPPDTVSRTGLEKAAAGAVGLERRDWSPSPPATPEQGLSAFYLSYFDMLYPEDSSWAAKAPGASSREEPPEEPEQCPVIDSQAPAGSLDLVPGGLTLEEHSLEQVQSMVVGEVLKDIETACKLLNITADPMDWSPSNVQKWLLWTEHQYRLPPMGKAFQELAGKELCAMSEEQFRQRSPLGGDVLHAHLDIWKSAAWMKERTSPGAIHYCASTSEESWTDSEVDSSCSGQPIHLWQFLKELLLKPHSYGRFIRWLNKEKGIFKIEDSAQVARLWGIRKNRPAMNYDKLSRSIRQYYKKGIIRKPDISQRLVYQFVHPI
# Procedure, shortened: as §1
# ETV7 = target: T10, ETV7 (Homo sapiens, UniProt Q9Y603 1-341); settings: protein: recombinant; tags: N-terminal GST; dsDNA, one strand shown
# T10 sequence: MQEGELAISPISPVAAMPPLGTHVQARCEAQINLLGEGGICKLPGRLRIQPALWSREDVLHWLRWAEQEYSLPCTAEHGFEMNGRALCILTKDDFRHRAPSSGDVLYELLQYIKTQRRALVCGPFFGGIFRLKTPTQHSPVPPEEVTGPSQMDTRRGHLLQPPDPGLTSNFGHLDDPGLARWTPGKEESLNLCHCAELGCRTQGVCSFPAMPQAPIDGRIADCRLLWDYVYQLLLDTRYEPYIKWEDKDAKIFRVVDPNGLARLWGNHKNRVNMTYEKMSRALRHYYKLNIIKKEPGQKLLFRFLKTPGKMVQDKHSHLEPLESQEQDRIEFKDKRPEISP
# Procedure, shortened: as §1
# ELF5 = target: T11, ELF5 (Homo sapiens, UniProt Q9UKW6-2 1-255); settings: protein: recombinant; tags: N-terminal GST; dsDNA, one strand shown
# T11 sequence: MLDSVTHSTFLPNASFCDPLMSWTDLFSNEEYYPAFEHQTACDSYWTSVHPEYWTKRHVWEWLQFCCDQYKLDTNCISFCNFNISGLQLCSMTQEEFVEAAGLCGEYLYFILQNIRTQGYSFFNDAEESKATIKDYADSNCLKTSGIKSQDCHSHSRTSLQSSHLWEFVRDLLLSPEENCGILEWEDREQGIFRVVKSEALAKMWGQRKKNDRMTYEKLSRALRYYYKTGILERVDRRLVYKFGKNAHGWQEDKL
# Procedure, shortened: as §1
# ETV3 = target: T12, ETV3 (Homo sapiens, UniProt P41162-2 1-143); settings: protein: recombinant; tags: N-terminal GST; dsDNA, one strand shown
# T12 sequence: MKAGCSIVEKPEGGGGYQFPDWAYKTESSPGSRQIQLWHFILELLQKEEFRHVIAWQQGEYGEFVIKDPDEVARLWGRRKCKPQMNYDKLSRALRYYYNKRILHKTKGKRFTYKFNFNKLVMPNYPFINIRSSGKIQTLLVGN
# Procedure, shortened: as §1
# ETV6 = ETV6 (Homo sapiens, UniProt P41212 1-452); settings: protein: recombinant; tags: N-terminal GST; dsDNA, one strand shown
# Chain of ETV6 (P41212 whole entry): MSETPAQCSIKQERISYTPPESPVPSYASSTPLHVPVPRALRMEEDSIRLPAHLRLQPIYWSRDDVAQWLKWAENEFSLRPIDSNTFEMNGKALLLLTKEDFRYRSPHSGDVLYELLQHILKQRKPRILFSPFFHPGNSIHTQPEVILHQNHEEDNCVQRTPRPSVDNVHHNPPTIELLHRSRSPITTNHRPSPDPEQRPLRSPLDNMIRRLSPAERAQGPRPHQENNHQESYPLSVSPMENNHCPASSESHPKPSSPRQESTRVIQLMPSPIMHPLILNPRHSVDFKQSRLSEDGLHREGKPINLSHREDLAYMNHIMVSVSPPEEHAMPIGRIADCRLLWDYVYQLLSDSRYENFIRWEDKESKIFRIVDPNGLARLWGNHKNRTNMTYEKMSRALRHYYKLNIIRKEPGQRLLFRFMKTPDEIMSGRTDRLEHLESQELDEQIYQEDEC
# Procedure, shortened: as §1
sequence,measurement,setting,value
CTCAAT,binding signal,FEV,"1.23 fold enrichment (6-mer frequency, TF over GST control)"
same,binding signal,ETV5,"1.31 fold enrichment (6-mer frequency, TF over GST control)"
same,binding signal,HSF1,"1.17 fold enrichment (6-mer frequency, TF over GST control)"
same,binding signal,SPIC,"1.17 fold enrichment (6-mer frequency, TF over GST control)"
same,binding signal,ELF4,"1.26 fold enrichment (6-mer frequency, TF over GST control)"
same,binding signal,ELK4,"1.3 fold enrichment (6-mer frequency, TF over GST control)"
same,binding signal,ETV2,"1.4 fold enrichment (6-mer frequency, TF over GST control)"
same,binding signal,ELF3,"1.22 fold enrichment (6-mer frequency, TF over GST control)"
same,binding signal,CRX,"1.25 fold enrichment (6-mer frequency, TF over GST control)"
same,binding signal,ETV1,"1.27 fold enrichment (6-mer frequency, TF over GST control)"
same,binding signal,ERF,"1.22 fold enrichment (6-mer frequency, TF over GST control)"
same,binding signal,ETV3L,"1.36 fold enrichment (6-mer frequency, TF over GST control)"
same,binding signal,ETS2,"1.21 fold enrichment (6-mer frequency, TF over GST control)"
same,binding signal,SPDEF,"1.21 fold enrichment (6-mer frequency, TF over GST control)"
same,binding signal,ETV7,"1.16 fold enrichment (6-mer frequency, TF over GST control)"
same,binding signal,ELF5,"1.27 fold enrichment (6-mer frequency, TF over GST control)"
same,binding signal,ETV3,"1.2 fold enrichment (6-mer frequency, TF over GST control)"
same,binding signal,ETV6,"1.23 fold enrichment (6-mer frequency, TF over GST control)"
